40 compounds from ChEMBL document CHEMBL3988442, “University of Dundee, Small-Polar-MMV Screening Library” (2021) can be followed below.

The structures appear in SMILES notation.

The target of the assay is AMP-activated protein kinase, AMPK (Homo sapiens) (UniProt P54646+O43741+P54619+Q9UGJ0+Q9Y478+Q13131+Q9UGI9). The assay can be described thus: AMP-dependent Kinase enzyme assay. An in vitro enzyme assay that detects ADP turnover that is directly proportional to AMPK activity. This uses naive AMPK that is activated during the assay with MK-8722. The class given is functional. The arrangement: scale not given: direction of the effect not stated beside the values. The conditions noted are these: 30 µM.
Regarding `O=C(NCCCc1nnc2ccccn12)c1ccccc1C1CCNC1` (stereo not given), the Percent Effect stood at 1.24%.

On to `CS(=O)(=O)NCC1CCCN(Cc2ccccc2F)C1` (stereo not given), for which the Percent Effect was -6.5%.

For the compound `O=C(C1CCOC1)N1CCN(CC2CC2)c2ccccc21` (stereo not given), the Percent Effect worked out at 5.43%.

In the case of `CC(C)n1cnnc1CN(C)C(=O)c1cc(COc2ccccc2)[nH]n1`, the Percent Effect was 0%.

For the compound `COc1cc(Br)c(S(=O)(=O)NC(=O)C(C)OC)cc1OC` (stereo not given), the Percent Effect was -6.43%.

For the compound `Cn1ccnc1CNC(=O)c1cncc(C2CCNCC2)n1`, the Percent Effect is 1.13%.

Turning to `CC1(C)Cc2nc(C(C)(C)C)ncc2C(NC(=O)Cc2nnn[nH]2)C1` (stereo not given), the Percent Effect was -20.8%.

Consider `CCS(=O)(=O)NCc1nc(C)cc(N2CCCCC2)n1`, for which the Percent Effect came to 0.829%.

On to `Cc1c(NC(=O)c2cnc[nH]2)cccc1C(=O)NC(C)(C)C`, for which the Percent Effect was determined as 15%.

Consider `Cc1nc(C)n(CC2CCCN2c2ncnc3sccc23)n1` (stereo not given), for which the Percent Effect was 1.91%.

As to `N#Cc1cccnc1NCc1cccnc1N1CCCCC1`, the Percent Effect came out at 7.89%.

With `CCC(=O)Nc1cccc(OCC(=O)N2CC=CC2C(C)C)c1` (stereo not given), the Percent Effect was -4.81%.

For the compound `O=C(c1cccc(-n2cnnc2)c1)N1C[C@@H](O)[C@H](N2CCOCC2)C1`, the Percent Effect was 15.5%.

As to `CCC(=O)NC(CC)c1ccccc1C` (stereo not given), the Percent Effect came to 7.08%.

For the compound `Cc1cc(C2CCCN(CCC(=O)N3CCc4ccccc43)C2)n[nH]1` (stereo not given), the Percent Effect was -4.69%.

Consider `CC(O)c1cccc(OCc2ccon2)c1` (stereo not given), for which the Percent Effect stood at 4.94%.

`CC(C)(C)c1noc(CCC(=O)N2CCNC(=O)C2)n1`: the Percent Effect was -9.99%.

As to `CNC(=O)c1sc(C(NC(=O)c2ccccc2)C2CC2)nc1C` (stereo not given), the Percent Effect is -1.61%.

Turning to `CCN1CCN(c2ccccc2NC(=O)NCc2ccon2)CC1`, the Percent Effect turned out to be 2.14%.

Turning to `CN(Cc1cnccn1)c1cncc(Br)c1`, the Percent Effect amounted to 3.25%.

Turning to `O=C(C1CC(c2ccccc2)=NO1)N1CCCCc2ccccc21` (stereo not given), the Percent Effect was found to be 4.65%.

In the case of `CCc1cc(=O)n(CCNC(=O)Nc2ccc(OC(F)(F)F)cc2)cn1`, the Percent Effect is -3.24%.

In the case of `CC(Cn1ccnc1)NC(=O)NCCN1CCCCCC1=O` (stereo not given), the Percent Effect worked out at 0.204%.

On to `O=S(=O)(c1cccnc1)N1CCCCC1CCN1CCOCC1` (stereo not given), for which the Percent Effect came out at 16.1%.

As for `CC1CCCCN1C(=O)COc1nc(C(C)(C)C)no1` (stereo not given), the Percent Effect is -0.675%.

On to `CCOc1ccccc1C(=O)NCc1nncn1C1CC1`, for which the Percent Effect was -9.44%.

In the case of `CC1CCN(C(=O)CCN2Cc3ccccc3C[C@H]2C(N)=O)C1` (stereo not given in full), the Percent Effect was -7.65%.

As to `Cc1cc(NC(=O)NCCO)nn1-c1ccc(Cl)cc1Cl`, the Percent Effect was -2.67%.

For the compound `CCc1ccc2nc(-c3cnn(C)c3)cc(C(=O)N3CCOCC3)c2c1`, the Percent Effect is 8.54%.

Consider `O=C(Cc1nc(-c2ccncc2)n[nH]1)NCCCN1CCOCC1`, for which the Percent Effect is -0.0149%.

For the compound `Cn1cncc1C(=O)N1CCCC(c2ccn[nH]2)C1` (stereo not given), the Percent Effect was -5.31%.

With `Cc1ccc(OCC2CCCN(c3cc(C(N)=O)ccn3)C2)cc1` (stereo not given), the Percent Effect stood at 2.7%.

For the compound `CC(=O)c1cnc(NCCCN2CCOCC2)nc1C`, the Percent Effect is -7.41%.

For the compound `CCc1ccc2nc(C)cc(C(=O)NC3CCC(=O)N(C)C3)c2c1` (stereo not given), the Percent Effect is -7.18%.

Regarding `NC(=O)CC1CCN(c2cncc(OCc3ccccc3)n2)CC1`, the Percent Effect stood at 20.6%.

Take `Cc1cc(CN(C)c2nc(-c3ccco3)nc3c2CCN(C)CC3)on1`: the Percent Effect came out at 6.52%.

As to `O=C(NCc1nnc2n1CCC2)c1cn(-c2ccccc2Br)nn1`, the Percent Effect is 12%.

Regarding `CCN(CC1CCCO1)C(=O)NCCNC(=O)c1ccccc1F` (stereo not given), the Percent Effect came out at 1.37%.

As for `O=C1OC2(CCN(CC3CCCO3)CC2)CN1CCc1ccccc1` (stereo not given), the Percent Effect is -11.7%.

As for `NC(=O)c1cc(C2CCCN(CCc3ccc4c(c3)CCO4)C2)n[nH]1` (stereo not given), the Percent Effect was determined as 3.33%.
